Only some compounds are listed: those with a hit (about 1.4% of all), similar ones and a draw of the others.
eLon inh: inhibitors of E. coli Lon protease | inhibition, % at 7.94 µM | 360,000 tested, 0.42% active | P0A9M0 | AID 602123 | purified E. coli Lon protease, fluorescence polarization; in the data active = inhibition above about 13%, passing the limit was not always enough
GLD-1 TGE inh: GLD-1-TGE RNA interaction inhibition (C. elegans). Q17339. inhibition, % at 5.96 µM. purified GLD-1 + fluorescein TGE RNA, fluorescence polarization. 320,000 tested, 0.44% active;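 active = percent inhibition above a per-plate cutoff, the plate mean of test compounds plus 3 SD, cut at about 30% in these data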
MCL1-BIM inh: inhibitors of human MCL1 binding to BIM-BH3 peptide; GST-MCL1 / FITC-Bim-BH3 fluorescence polarization; inhibition, % at 10.9 µM; 320,000 tested, 0.68% active; Q07820;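 active = inhibition above the mean inhibition of all tested compounds plus 3 SD, set per campaign, cut at about 40% in these data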;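 note: higher means more loss of mP so more displacement of Bim peptide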
Target sequence (Q07820 whole entry, looked up): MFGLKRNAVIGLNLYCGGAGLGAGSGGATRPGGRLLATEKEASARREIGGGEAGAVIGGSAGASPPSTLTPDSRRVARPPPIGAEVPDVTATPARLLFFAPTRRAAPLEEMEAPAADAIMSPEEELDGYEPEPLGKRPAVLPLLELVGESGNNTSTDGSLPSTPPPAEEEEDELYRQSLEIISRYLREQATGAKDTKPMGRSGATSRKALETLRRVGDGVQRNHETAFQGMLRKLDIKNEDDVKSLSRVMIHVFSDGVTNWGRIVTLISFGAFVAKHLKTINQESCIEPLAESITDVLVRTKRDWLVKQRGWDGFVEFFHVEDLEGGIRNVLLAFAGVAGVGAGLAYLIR
MEX-5 binding: C. elegans MEX-5 TCR-2 RNA binding activity; MEX-5/FITC-TCR2 RNA binding, fluorescence polarization; hits give low values; Q9XUB2; 300,000 tested, 0.38% active; activity score (negative = inhibition of binding), % at 10 µM;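 active = inhibition past about -25% in most replicates, and total fluorescence under double the plate's negative control median, limit read from the data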
Bcl-xL primary: blocks human Bcl-xL binding to Bim BH3 peptide; Q07817; GST-Bcl-xL / FITC-Bim BH3 peptide fluorescence polarization; inhibition, % at 10.9 µM; 320,000 tested, 0.7% active;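 active = inhibition above the mean of all tested compounds plus 3 SD, cutoff set per campaign, cut at about 30% in these data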;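 note: inhibitors lower millipolarization by displacing the labeled peptide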
Target sequence (Q07817 whole entry, looked up): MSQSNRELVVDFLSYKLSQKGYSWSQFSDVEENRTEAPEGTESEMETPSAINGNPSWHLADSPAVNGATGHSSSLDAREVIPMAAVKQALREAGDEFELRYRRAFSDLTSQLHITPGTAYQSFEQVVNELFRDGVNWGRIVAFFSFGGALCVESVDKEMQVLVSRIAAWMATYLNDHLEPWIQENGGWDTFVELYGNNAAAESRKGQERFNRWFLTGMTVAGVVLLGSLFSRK
eLon confirm: confirmation of E. coli Lon protease inhibitors. AID 602230. 1,400 tested, 31% active. inhibition, % at 7.94 µM. purified E. coli Lon, fluorescence polarization. shares compounds with eLon inh; in the data active = inhibition above about 16%
Numbers stand for hits; n = inactive; x = no result shown; + = active, no number.

SMILES | eLon inh | GLD-1 TGE inh | MCL1-BIM inh | MEX-5 binding | Bcl-xL primary | eLon confirm
O=C(CNC(=O)c1ccc(Br)o1)NNC(=O)c1ccccc1 | 96 | x | x | x | x | n
C=CCN(C(=O)COc1ccccc1)c1nnc(-c2ccncc2)s1 | 18 | n | n | n | n | n
COc1ccc(N2CCN(C(=O)CN3C(=O)c4ccccc4S3(=O)=O)CC2)cc1 | 20 | n | n | n | n | n
CCc1cc(=O)oc2c(CNCc3ccccc3F)c(O)c(Cl)cc12 | n | n | n | n | n | x
O=C1C=C(O)c2c(O)cccc2C1=O | x | n | n | x | n | x
Cc1cc(NC(=O)C(C)Oc2ccc(C(C)(C)C)cc2)no1 (configuration not stated) | n | n | n | n | n | x
COc1ccc(/C=N/n2cnc3c([nH]c4ccc(F)cc43)c2=O)cc1CSc1ccccn1 | n | n | n | n | n | x
Cc1ccc(NC(=O)CN2C(=O)CC(C)S(=O)(=O)c3ccccc32)cc1 (configuration not stated) | n | n | n | n | n | x
NC(=O)c1ccc(NC(=O)CSC(=O)c2ccccc2)cc1 | n | n | x | x | x | x
Cc1cc(OCC(=O)N2CCOCC2)ccc1NC(=O)c1ccccc1C | 17 | n | n | n | n | n
COC(=O)CNC(=O)C1Nc2ccc(OC(F)(F)F)cc2C2C=CCC12 (configuration not stated) | n | n | n | n | n | x
CCC(=O)NC(c1cc(Cl)c2ccccc2c1O)C1CC1 (configuration not stated) | 21 | n | n | x | 151 | n
Cc1cc2cc3c(=O)[nH]c(=O)cc-3n(CC(O)C(O)C(O)CO)c2cc1C (configuration not stated) | 87 | x | x | x | x | 91
COc1cc(NCCCC(C)N)c2ncccc2c1 (configuration not stated) | 44 | x | x | -26 | x | n
Cc1ccc(N2C(=O)c3cccc4c(N)ccc(c34)C2=O)c2cccnc12 | 161 | n | n | n | 30 | n
CC[C@H](C)[C@H]1CNC(=S)N1CC1CCN(CCC23CC4CC(CC(C4)C2)C3)CC1 | n | x | x | x | x | x
O=C(O)CN1C(=O)C(=O)N(Cc2ccc(Cl)cc2Cl)C1=O | 18 | n | n | n | n | 17
COC(=O)c1ccncc1N | n | n | n | n | n | x
COc1ccc(CCNC(=O)CCNC(=O)c2ccco2)cc1OC | 22 | n | n | n | n | n
C[C@H](CO)N1C[C@H](C)[C@H](CN(C)C(=O)Nc2cccc(F)c2)Oc2cc(C#CC3(O)CCCC3)ccc2S1(=O)=O | 13 | x | x | x | x | n
CCc1cc2ccc(C)c(C)c2nc1SCC(=O)NNC(=O)c1ccco1 | n | n | n | n | n | x
CC(=O)Nc1ccc(S(=O)(=O)NCCC(=O)N2CCc3ccccc32)cc1 | n | n | n | n | n | x
COc1ccc(NC(=O)c2cc(S(=O)(=O)N3CCCCC3)ccc2N2CCCCC2)cn1 | n | n | n | n | n | x
Cc1cc(NC(=O)c2cc(-c3ccccc3)on2)no1 | n | n | n | n | n | x
COc1ccc(S(=O)(=O)N2CCN(C(=O)CNC(=O)c3ccc4c(c3)OCO4)CC2)cc1 | 53 | n | n | n | n | n
SMILES | eLon inh | GLD-1 TGE inh | MCL1-BIM inh | MEX-5 binding | Bcl-xL primary | eLon confirm
CCN(CC(=O)NCc1cccs1)C(=O)c1ccc(S(=O)(=O)Nc2cccc(C)c2C)cc1 | + | n | n | n | n | n
O=C(Nc1ccncc1)c1cc(S(=O)(=O)N2CCCC2)ccc1Cl | 21 | n | x | x | x | n
O=C(Nc1ccc(N2CCCCCC2)cc1)c1ccccc1Cl | 19 | n | n | n | n | n
O=C(C[C@H]1C/C=C\CC[C@@H](Cc2ccc(F)cc2)C(=O)OC[C@H]2CCCN2C1=O)N[C@@H](CO)Cc1ccccc1 | n | n | x | x | x | x
CCOc1ccc(NC(=O)COC(=O)Cc2ccsc2)cc1 | n | n | x | x | x | x
Cc1cc2cc(CNC(=O)Nc3cccc(Cl)c3)ccc2n1C | 40 | n | n | n | n | 45
NC(=O)C1=NOC(CNc2ncc(C(F)(F)F)cc2Cl)C1 (configuration not stated) | n | n | n | n | n | x
COc1ccc(CN2CCN(C(=O)C3CCC(CNS(=O)(=O)c4ccccc4)CC3)CC2)c(OC)c1OC (configuration not stated) | 143 | n | n | n | n | n
CCOC(=O)[C@]12CCC=C1N(Cc1ccco1)C(=O)[C@H](CC(=O)N1CCCC1)C2 | n | x | x | x | x | x
O=C(Nc1ccc(OCC(=O)N2CCOCC2)cc1)c1ccccc1Cl | 22 | n | n | n | n | n
O=C(O)/C=C\C(=O)NC1CCCCC1 | 28 | n | n | n | n | n
O=C(CN1C(=O)NC2(CCCCC2)C1=O)N1CCN(S(=O)(=O)c2ccc(Cl)s2)CC1 | 19 | n | n | x | n | n
COCCNc1nc(C)cc(-c2cc(C(=O)Nc3ccccc3)on2)n1 | 29 | n | n | n | n | n
CCN(CC(=O)Nc1c(F)cccc1F)C(=O)CSc1nnc(-c2ccco2)n1CC | n | n | n | n | n | x
CC(C)OCCCNc1nc2c(cnn2C)c(=O)[nH]1 | n | x | x | x | x | x
Cc1cc(NC(=O)COC(=O)CCS(=O)(=O)c2ccc(Cl)cc2)no1 | n | n | n | n | n | x
Cc1c(C(=O)NCc2ccc3c(c2)cc(C)n3C)cccc1[N+](=O)[O-] | 31 | n | n | n | n | n
COc1ccc(C(=O)CSc2ncn[nH]2)cc1OC | 21 | n | n | n | n | n
C[C@@H]1CN([C@H](C)CO)C(=O)c2c(c3ccccc3n2C)-c2ccccc2CO[C@H]1CN(C)Cc1ccccc1 | 17 | x | x | x | x | n
CC(=O)N1CCN(c2ccc(NC(=O)c3ccccc3Cl)cc2)CC1 | n | n | n | n | n | x
O=C(COC(=O)c1ccccn1)Nc1ncc(C(F)(F)F)cc1Cl | n | n | n | n | n | x
O=C(Cn1c(=O)oc2ccccc21)NCCc1ccccc1Cl | n | n | n | n | n | x
Cc1cccc(C)c1NC(=O)Nc1nnc([C@H]2C[C@H](O)[C@@H](CO)O2)s1 | n | x | x | x | x | x
O=C(c1ccccc1NS(=O)(=O)c1cccs1)N1CCCC1 | 20 | n | n | n | n | n
O=C(Nc1nc(-c2ccco2)c(-c2ccco2)s1)c1c(F)cccc1Cl | n | n | n | x | n | x
O=C(Nc1nnc([C@H]2C[C@H](O)[C@@H](CO)O2)s1)c1cccc(Oc2ccccc2)c1 | n | x | x | x | x | x
O=C(c1ccccc1)c1ccc(C(=O)N2CCN(c3ccccc3Cl)CC2)cc1 | 18 | n | n | x | n | n
CCOc1ccc(-c2c(=O)n(OCc3ccc([N+](=O)[O-])cc3)c3ccccc3[n+]2[O-])cc1 | x | n | n | n | n | x
COc1cc(C2c3sc(=O)[nH]c3SC3C(=O)N(c4ccc(Br)cc4)C(=O)C32)ccc1O (configuration not stated) | n | n | n | n | n | x
